Measurements from PubChem BioAssay.
Calls of active or inactive are those of the source.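 Rule for the calls: active = Her2 level under about 52% in both replicate screens, with viability over 70% of control (limit read from the data); inconclusive = Her2 under the limit in one screen only, or viability under 70%; inactive = Her2 level above the set limit.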

Test system: not listed separately
Assay: reducers of endogenous Her2 protein level, primary screen, SKBR3 breast tumor cells, AlphaScreen, ATP viability (AID 461);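 for Her2 level: lower value means less Her2 protein in the cells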;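 for viability: percent of carrier control wells set as 100% viability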
Settings: 18-24 h, measured here: SKBR3 viability, ATP luminescence, at 10 µM

SMILES | viability [%]
CCOc1ccc(OCc2ccc(C(=O)Nc3cccc(C)n3)o2)cc1 | 101
CCOC(=O)N1CCC(NC(=O)CSCc2nc(-c3cccc(OC)c3)oc2C)CC1 | 94.5
Cn1c(=O)cc(OCC(=O)N2CCN(c3cccc(C(F)(F)F)c3)CC2)c2ccccc21 | 89
CCCCOc1ccc(CSc2n[nH]c(C)n2)cc1 | 83.5
CS(=O)(=O)N(CC(=O)NCc1ccccn1)c1ccc2c(c1)OCCO2 | 104
CCOC(=O)CSc1nnc([C@H](C)NC(=O)OC(C)(C)C)o1 | 104
CCSc1nnc2c(n1)OC=Nc1ccc(Br)cc1-2 | 92.5
COc1ccccc1Nc1nc2ccccc2[nH]1 | 92
Cc1oc(-c2ccccc2Cl)nc1CSCC(=O)N1CCCC1 | 72
CNC(=O)Nc1cccc(C(F)(F)F)c1 | 105
CCOC(=O)N1CCN(c2c(NCCN(C)Cc3ccccc3)c(=O)c2=O)CC1 | 98
CCOc1ncccc1C(=O)OCC(=O)N1CC(=O)Nc2ccccc21 | 87
Cn1c(=O)c2c(-c3ccccc3)n(CCCN3CCOCC3)cc2n(C)c1=O | 77.5
COc1cccc(NC(=O)N2CCN(c3cccc(C)c3C)CC2)c1 | 102
CCCCC(=O)NCCNc1nc2c(c(=O)n(C)c(=O)n2C)n1Cc1ccccc1 | 116
COc1ccc(S(=O)(=O)Nc2ccc(S(=O)(=O)N3CCCCC3)cc2)cc1OC | 92
COc1ccc(CN2CC(C(=O)NCc3ccccn3)CC2=O)cc1 (stereo not given) | 92.5
CC(C)(C)NC(=O)Cn1nnc(-c2cccs2)n1 | 94
COCCn1nnnc1CN(Cc1cccnc1)Cc1cc2cc(OC)ccc2[nH]c1=O | 91
CC(C)=CC/C=C1\CCC(C(=O)O)C(C(=O)O)C1 (stereo not given) | 114

SMILES | viability [%]
CCOC(=O)C1=C(C)NC(SC(C)=O)=NC1c1ccc(OC(C)=O)c(OC)c1 (stereo not given) | 106
O=C(Nc1cccc(F)c1)c1cccc(S(=O)(=O)N2CCOCC2)c1 | 107
CCCn1c(SCC(=O)N2CCCc3ccccc32)nnc1-c1ccccn1 | 84.5
Cc1ccccc1N(C)S(=O)(=O)c1ccc2[nH]cc(C(=O)NCC3CCCO3)c(=O)c2c1 (stereo not given) | 83
Cc1cccc(C(OC(=O)c2ccco2)C(=O)NCc2ccccc2)n1 (stereo not given) | 102
Nn1c(SCC(=O)Nc2ccc(F)cc2)nnc1-c1cccnc1 | 90.5
CCOC(=O)c1c(NC(=O)c2nn(CC)cc2Br)c(C#N)cn1-c1ccccc1 | 78
CCCCOC(=O)CN1C(=O)c2ccc(C(=O)OCCCC)cc2C1=O | 87
O=C(COc1ccc(Cl)cc1)Nc1nc(-c2cccs2)cs1 | 96
O=C(CSc1ncn[nH]1)c1ccco1 | 120
CC(=O)Nc1c(O)nc(SCC(=O)Nc2nnc(CC(C)C)s2)[nH]c1=O | 86.5
COC(=O)C(C)NC(=O)C12CC3CC(CC(C3)C1)C2 (stereo not given) | 92
CCOc1cc(C2C(C#N)=C(N)OC(C)=C2C(C)=O)cc(Br)c1O (stereo not given) | 114
COC(=O)c1cc(Br)c(=O)n(Cc2cccnc2)c1 | 108
COc1cc(NS(=O)(=O)c2ccc(Br)s2)cc(OC)c1 | 87
Cc1ccccc1N(CC(=O)NCC1CCCO1)C(=O)C1(C)CC(=O)N=C2C=CC=CN21 (stereo not given) | 96
CSc1ccc(S(=O)(=O)Nc2cccc(F)c2)cc1 | 96
CCC(C)(C)n1nnnc1C(c1ccncc1)N1CCN(c2cccc(OC)c2)CC1 (stereo not given) | 77.5
CCn1c(=O)c(C(=O)Nc2cccnc2)c(O)c2ccccc21 | 103
CCOCCCNC(=O)CCNS(=O)(=O)c1ccc(C)cc1 | 102

Target: Receptor tyrosine-protein kinase erbB-2 (Homo sapiens) (UniProt P04626)
Assay: as above
Settings: 18-24 h, at 10 µM, stronger effect = lower value

Sequence of Receptor tyrosine-protein kinase erbB-2 (Homo sapiens) (P04626 whole entry, looked up): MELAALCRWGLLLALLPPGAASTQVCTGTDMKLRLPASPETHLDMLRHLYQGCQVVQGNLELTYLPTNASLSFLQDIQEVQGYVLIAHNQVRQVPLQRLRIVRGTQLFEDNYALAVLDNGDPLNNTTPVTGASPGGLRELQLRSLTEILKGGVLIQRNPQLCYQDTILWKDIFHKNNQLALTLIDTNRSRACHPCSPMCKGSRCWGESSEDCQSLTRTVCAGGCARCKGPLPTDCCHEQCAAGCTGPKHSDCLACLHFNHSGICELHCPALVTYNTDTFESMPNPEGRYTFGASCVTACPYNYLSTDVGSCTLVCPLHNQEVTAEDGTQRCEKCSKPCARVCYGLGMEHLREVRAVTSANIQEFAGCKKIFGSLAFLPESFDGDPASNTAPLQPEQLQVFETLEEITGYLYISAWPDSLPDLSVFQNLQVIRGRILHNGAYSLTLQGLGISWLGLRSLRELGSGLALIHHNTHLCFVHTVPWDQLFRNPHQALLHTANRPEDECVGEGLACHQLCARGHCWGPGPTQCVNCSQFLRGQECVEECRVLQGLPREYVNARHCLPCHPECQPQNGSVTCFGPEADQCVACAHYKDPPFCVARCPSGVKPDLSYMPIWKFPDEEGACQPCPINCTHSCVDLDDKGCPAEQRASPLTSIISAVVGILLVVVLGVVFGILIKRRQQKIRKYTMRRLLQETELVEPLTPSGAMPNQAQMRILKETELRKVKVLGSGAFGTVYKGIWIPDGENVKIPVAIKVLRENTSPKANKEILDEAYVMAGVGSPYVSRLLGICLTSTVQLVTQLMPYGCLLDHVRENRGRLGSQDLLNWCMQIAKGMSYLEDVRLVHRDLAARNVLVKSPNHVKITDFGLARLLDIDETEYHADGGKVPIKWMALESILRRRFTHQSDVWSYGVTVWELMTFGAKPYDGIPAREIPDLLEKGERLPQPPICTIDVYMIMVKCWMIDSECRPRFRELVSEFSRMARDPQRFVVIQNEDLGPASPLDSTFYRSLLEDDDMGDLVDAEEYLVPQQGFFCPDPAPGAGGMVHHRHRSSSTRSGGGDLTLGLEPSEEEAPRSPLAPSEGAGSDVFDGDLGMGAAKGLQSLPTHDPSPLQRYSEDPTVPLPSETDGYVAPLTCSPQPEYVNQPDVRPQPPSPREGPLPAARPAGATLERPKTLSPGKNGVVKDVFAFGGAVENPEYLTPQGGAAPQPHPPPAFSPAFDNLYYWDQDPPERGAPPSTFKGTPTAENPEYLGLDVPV

SMILES | Her2 level
CCOc1ccc(OCc2ccc(C(=O)Nc3cccc(C)n3)o2)cc1 | 85% (inactive)
CCOC(=O)N1CCC(NC(=O)CSCc2nc(-c3cccc(OC)c3)oc2C)CC1 | 91% (inactive)
Cn1c(=O)cc(OCC(=O)N2CCN(c3cccc(C(F)(F)F)c3)CC2)c2ccccc21 | 82% (inactive)
CCCCOc1ccc(CSc2n[nH]c(C)n2)cc1 | 99.5% (inactive)
CS(=O)(=O)N(CC(=O)NCc1ccccn1)c1ccc2c(c1)OCCO2 | 104% (inactive)
CCOC(=O)CSc1nnc([C@H](C)NC(=O)OC(C)(C)C)o1 | 97% (inactive)
CCSc1nnc2c(n1)OC=Nc1ccc(Br)cc1-2 | 86% (inactive)
COc1ccccc1Nc1nc2ccccc2[nH]1 | 93.5% (inactive)
Cc1oc(-c2ccccc2Cl)nc1CSCC(=O)N1CCCC1 | 86.5% (inactive)
CNC(=O)Nc1cccc(C(F)(F)F)c1 | 82.5% (inactive)
CCOC(=O)N1CCN(c2c(NCCN(C)Cc3ccccc3)c(=O)c2=O)CC1 | 95% (inactive)
CCOc1ncccc1C(=O)OCC(=O)N1CC(=O)Nc2ccccc21 | 97% (inactive)
Cn1c(=O)c2c(-c3ccccc3)n(CCCN3CCOCC3)cc2n(C)c1=O | 98.5% (inactive)
COc1cccc(NC(=O)N2CCN(c3cccc(C)c3C)CC2)c1 | 72.5% (inactive)
CCCCC(=O)NCCNc1nc2c(c(=O)n(C)c(=O)n2C)n1Cc1ccccc1 | 83% (inactive)
COc1ccc(S(=O)(=O)Nc2ccc(S(=O)(=O)N3CCCCC3)cc2)cc1OC | 100% (inactive)
COc1ccc(CN2CC(C(=O)NCc3ccccn3)CC2=O)cc1 (stereo not given) | 104% (inactive)
CC(C)(C)NC(=O)Cn1nnc(-c2cccs2)n1 | 84% (inactive)
COCCn1nnnc1CN(Cc1cccnc1)Cc1cc2cc(OC)ccc2[nH]c1=O | 75% (inactive)
CC(C)=CC/C=C1\CCC(C(=O)O)C(C(=O)O)C1 (stereo not given) | 104% (inactive)

SMILES | Her2 level
CCOC(=O)C1=C(C)NC(SC(C)=O)=NC1c1ccc(OC(C)=O)c(OC)c1 (stereo not given) | 95.5% (inactive)
O=C(Nc1cccc(F)c1)c1cccc(S(=O)(=O)N2CCOCC2)c1 | 87% (inactive)
CCCn1c(SCC(=O)N2CCCc3ccccc32)nnc1-c1ccccn1 | 102% (inactive)
Cc1ccccc1N(C)S(=O)(=O)c1ccc2[nH]cc(C(=O)NCC3CCCO3)c(=O)c2c1 (stereo not given) | 71% (inactive)
Cc1cccc(C(OC(=O)c2ccco2)C(=O)NCc2ccccc2)n1 (stereo not given) | 90% (inactive)
Nn1c(SCC(=O)Nc2ccc(F)cc2)nnc1-c1cccnc1 | 81% (inactive)
CCOC(=O)c1c(NC(=O)c2nn(CC)cc2Br)c(C#N)cn1-c1ccccc1 | 90% (inactive)
CCCCOC(=O)CN1C(=O)c2ccc(C(=O)OCCCC)cc2C1=O | 94% (inactive)
O=C(COc1ccc(Cl)cc1)Nc1nc(-c2cccs2)cs1 | 74.5% (inactive)
O=C(CSc1ncn[nH]1)c1ccco1 | 92% (inactive)
CC(=O)Nc1c(O)nc(SCC(=O)Nc2nnc(CC(C)C)s2)[nH]c1=O | 99.5% (inactive)
COC(=O)C(C)NC(=O)C12CC3CC(CC(C3)C1)C2 (stereo not given) | 123% (inactive)
CCOc1cc(C2C(C#N)=C(N)OC(C)=C2C(C)=O)cc(Br)c1O (stereo not given) | 91% (inactive)
COC(=O)c1cc(Br)c(=O)n(Cc2cccnc2)c1 | 81.5% (inactive)
COc1cc(NS(=O)(=O)c2ccc(Br)s2)cc(OC)c1 | 104% (inactive)
Cc1ccccc1N(CC(=O)NCC1CCCO1)C(=O)C1(C)CC(=O)N=C2C=CC=CN21 (stereo not given) | 96.5% (inactive)
CSc1ccc(S(=O)(=O)Nc2cccc(F)c2)cc1 | 76% (inactive)
CCC(C)(C)n1nnnc1C(c1ccncc1)N1CCN(c2cccc(OC)c2)CC1 (stereo not given) | 82.5% (inactive)
CCn1c(=O)c(C(=O)Nc2cccnc2)c(O)c2ccccc21 | 84.5% (inactive)
CCOCCCNC(=O)CCNS(=O)(=O)c1ccc(C)cc1 | 108% (inactive)
